Assay [1] concerns EIF2AK1. The settings on record: concentration: 1 μM, replicates: in singlicate; n = 1.
For assay [2], the system named is EPHA1. The settings on record: concentration: 1 μM, replicates: in singlicate, n = 1.
Assay [3] has as its system EPHA2. To be noted: concentration: 1 μM, replicates: in singlicate; n = 1.
Assay [4] relates to EPHA3. To be noted: concentration: 1 μM, replicates: in singlicate, n = 1.
For assay [5], the system named is EPHA4. To be noted: concentration: 1 μM, replicates: in singlicate, n = 1.
Assay [6] concerns EPHA5. The settings on record: concentration: 1 μM, replicates: in singlicate; n = 1.
Assay [7] relates to EPHA6. The settings on record: concentration: 1 μM, replicates: in singlicate, n = 1.
Assay [8] deals with EPHA7. The settings on record: concentration: 1 μM, replicates: in singlicate; n = 1.
Assay [9] relates to EPHA8. To be noted: concentration: 1 μM, replicates: in singlicate, n = 1.
Assay [10] has as its system EPHB1. To be noted: concentration: 1 μM, replicates: in singlicate, n = 1.
Assay [11] concerns EPHB2. To be noted: concentration: 1 μM, replicates: in singlicate; n = 1.
The test system of assay [12] is EPHB3. The settings on record: concentration: 1 μM, replicates: in singlicate, n = 1.
Assay [13] relates to EPHB4. The settings on record: concentration: 1 μM, replicates: in singlicate, n = 1.
Assay [14] concerns EPHB6. To be noted: concentration: 1 μM, replicates: in singlicate, n = 1.
Assay [15] relates to ERBB2. The settings on record: concentration: 1 μM, replicates: in singlicate, n = 1.
Assay [16] concerns ERBB3. The settings on record: concentration: 1 μM, replicates: in singlicate, n = 1.
In assay [17] the test system is ERBB4. To be noted: concentration: 1 μM, replicates: in singlicate, n = 1.
Assay [18] relates to T1, ERK1.
T1 construct: gene MAPK3
The settings on record: concentration: 1 μM, replicates: in singlicate; n = 1.

The subject of assay [19] is T2, ERK2.
T2 construct: gene MAPK1
To be noted: concentration: 1 μM, replicates: in singlicate; n = 1.

Assay [20] relates to T3, ERK3.
T3 construct: gene MAPK6
To be noted: concentration: 1 μM, replicates: in singlicate, n = 1.

Values joined by “and” are separate entries in the source; they are usually repeats but may differ in a detail not shown here. Identical values can stand only once. Like-named read-outs stand apart in the source and are kept apart here.
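Note: KINOMEscan kinase panel screen.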

As for `COc1ccc(-c2nc3n(c2-c2ccncc2)CCC3)cc1` [SKF-104493], the “%Inh” value is 0% in assay [1]; 18% and 0% in assay [2] (1 µM); 0% in [3]; 0% and 18% in assay [4] (1 µM); 0% and 17% in assay [5] (1 µM); 0% in [6]. Besides, the “%Inh” value in assay [7] (1 µM) was 10% and 7%; in [8] it was 0%; in assay [9] (1 µM), 8% and 0%; in assay [10] (1 µM), 0% and 22%; in assay [11], 0%; in [12] (1 µM) it was 10% and 4%. Also, the “%Inh” value in assay [13] (1 µM) was 16% and 11%; in [14] (1 µM), 8% and 0%; in [15] (1 µM) it was 0% and 29%; in assay [16] (1 µM), 0% and 8%; in assay [17] (1 µM), 29% and 18%; in assay [18], 0%. In addition, the “%Inh” value in [19] is 0%; in [20] (1 µM), 0% and 9%.
Turning to `Nc1nccc2scc(-c3ccc4c(c3)CCN4C(=O)Cc3cc(F)ccc3F)c12` [GSK2587663], the “%Inh” value in assay [1] is 0%; in [2], 11%; in assay [3], 17%; in assay [4], 0%; in assay [5], 12%; in assay [6], 0%. In addition, the “%Inh” value in [7] amounted to 25%; in assay [8] it was 6%; in [9], 20%; in assay [10], 7%; in assay [11], 10%; in assay [12], 34%. The “%Inh” value in assay [13] was 27%; in assay [14], 59%; in assay [15] it was 14%; in [16] it was 0%; in assay [17] it was 46%; in assay [18] it was 3%. Further, the “%Inh” value came out at 0% in assay [19] and 4% in assay [20].
As to `Cl.Cl.c1ccc(-c2cc3ccncc3cc2OC2CCNCC2)cc1` [GSK1122999], the “%Inh” value is on record as 13% in [1]; 11% in assay [2]; 13% in assay [3]; 0% in [4]; 9% in [5]; 0% in assay [6]. In addition, the “%Inh” value in [7] was determined as 12%; in assay [8] it was 5%; in [9], 13%; in assay [10], 25%; in [11], 47%; in assay [12], 17%. In addition, the “%Inh” value in [13] amounted to 5%; in [14] it was 11%; in assay [15], 10%; in assay [16], 0%; in assay [17], 0%; in assay [18], 0%. Besides, the “%Inh” value in assay [19] turned out to be 4%; in [20] it was 24%.
For `Oc1ccc2ncnc(Nc3ccc(OCc4ccccc4)cc3)c2c1` [GI262866], the “%Inh” value in [1] came to 0%; in assay [2], 11%; in assay [3], 0%; in assay [4], 0%; in [5], 6%; in assay [6] it was 0%. For the same compound, the “%Inh” value in [7] is listed as 16%; in [8], 3%; in assay [9], 14%; in [10] it was 14%; in assay [11], 0%; in assay [12] it was 12%. The “%Inh” value in assay [13] amounted to 2%; in [14] it was 0%; in [15] it was 99.2%; in [16], 15%; in assay [17], 77%; in assay [18], 0%. Besides, the “%Inh” value was determined as 0% in [19] and 3% in [20].
In the case of `O=C(CCO)NCCn1ccc2ncnc(Nc3ccc(Oc4cccc(C(F)(F)F)c4)c(Cl)c3)c21`, the “%Inh” value in [1], in assay [2], in assay [3], in [4], in [5] and in assay [6] was 0% in each case. The “%Inh” value in assay [7] turned out to be 0%; in assay [8], 0%; in assay [9], 0%; in [10], 0%; in assay [11], 0%; in assay [12] it was 2%. Further, the “%Inh” value was 3% in assay [13]; 8% in assay [14]; 100% in assay [15]; 0% in assay [16]; 95.9% in [17]; 0% in assay [18]. Also, the “%Inh” value came out at 9% in [19] and 0% in assay [20].
As for `Cn1cc(-c2ccc3c(c2)CCN3C(=O)Cc2cccc(C(F)(F)F)c2)c2c(N)ncnc21` [GSK2606414], the “%Inh” value in assay [1] was found to be 1%; in [2], 3%; in [3] it was 0%; in assay [4], 0%; in assay [5], 0%; in assay [6] it was 0%. Also, the “%Inh” value in assay [7] is recorded as 0%; in [8] it was 4%; in assay [9], 14%; in assay [10] it was 15%; in assay [11], 0%; in assay [12], 0%. In addition, the “%Inh” value was found to be 0% in [13]; 18% in assay [14]; 0% in assay [15]; 0% in assay [16]; 0% in [17]; 0% in assay [18]. In addition, the “%Inh” value is 0% in assay [19] and 2% in [20].
For the compound `Cn1ccc2ncnc(Nc3ccc(Oc4cccc(Cl)c4)c(Cl)c3)c21`, the “%Inh” value in assay [1] came to 0%; in [2] it was 0%; in assay [3] it was 5%; in assay [4], 13%; in assay [5], 0%; in [6], 21%. The “%Inh” value is given as 21% in [7]; 94.1% in [8]; 86% in assay [9]; 15% in assay [10]; 4% in assay [11]; 0% in assay [12]. In addition, the “%Inh” value in [13] came out at 0%; in assay [14] it was 4%; in [15] it was 100%; in assay [16] it was 17%; in [17], 97%; in assay [18], 2%. In addition, the “%Inh” value in assay [19] came out at 35%; in assay [20], 6%.
On to `O=C(c1ccc(-c2cc(-c3c[nH]nc3-c3ccccn3)ccn2)cc1)N1CCCC1` [GW792479], for which the “%Inh” value amounted to 0% in assay [1]; 56% in assay [2]; 21% in assay [3]; 1% in assay [4]; 13% in assay [5]; 36% in assay [6]. For the same compound, the “%Inh” value in assay [7] is 2%; in [8], 9%; in [9] it was 19%; in assay [10], 5%; in assay [11], 19%; in assay [12], 14%. For the same compound, the “%Inh” value in [13] is on record as 17%; in [14], 0%; in [15], 10%; in assay [16], 57%; in assay [17], 0%; in [18], 0%. Further, the “%Inh” value in assay [19] was 32%; in assay [20], 0%.
Consider `Cc1ccc(O)cc1Nc1cc(C(F)(F)F)nc2ccc(-c3ccncc3)cc12` [GW630823], for which the “%Inh” value came out at 0% in assay [1]; 6% in assay [2]; 17% in assay [3]; 0% in assay [4]; 5% in assay [5]; 3% in [6]. The “%Inh” value in [7] was found to be 5%; in assay [8], 88%; in assay [9], 68%; in [10], 12%; in assay [11], 3%; in assay [12], 0%. For the same compound, the “%Inh” value is 18% in [13]; 9% in assay [14]; 0% in assay [15]; 0% in assay [16]; 0% in assay [17]; 2% in assay [18]. Also, the “%Inh” value in [19] is 5%; in assay [20], 9%.
For the compound `CS(=O)(=O)CCNCc1ccc(-c2ccc3ncnc(Nc4ccc(OCc5ccccc5)c(Cl)c4)c3c2)o1.Cl` [GW574783], the “%Inh” value in assay [1] was found to be 0%; in assay [2], 3%; in [3], 1%; in [4] it was 0%; in assay [5], 13%; in assay [6], 0%. In addition, the “%Inh” value in assay [7] is listed as 15%; in [8], 0%; in assay [9] it was 8%; in assay [10], 3%; in assay [11], 0%; in [12], 18%. The “%Inh” value came to 8% in assay [13]; 28% in assay [14]; 100% in [15]; 69% in [16]; 90.8% in assay [17]; 4% in assay [18]. In addition, the “%Inh” value in assay [19] and in [20] was 0% each time.

These data come from publication PMC5540273 (PLoS ONE, 2017).
